FLuc modulator: qHTS profiling assay for firefly luciferase inhibitor/activator using purifed enzyme and Km concentrations of substrates (counterscreen for miR-21 project); Luciferin 4-monooxygenase (Photinus pyralis), P08659; purified FLuc, Km substrates, luminescence inhibition; Potency, µM (highest dose often 57.5 µM), inactives show at the highest dose activity change, negative = inhibition, hits mostly inhibitors; 360,000 compounds, 6.9% hits; AID 588342, 2011;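 also: plate controls were vehicle for no effect and reference inhibitor for full effect; nearly all actives have a fitted effect of over 55% in size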
Target sequence (P08659 whole entry, looked up): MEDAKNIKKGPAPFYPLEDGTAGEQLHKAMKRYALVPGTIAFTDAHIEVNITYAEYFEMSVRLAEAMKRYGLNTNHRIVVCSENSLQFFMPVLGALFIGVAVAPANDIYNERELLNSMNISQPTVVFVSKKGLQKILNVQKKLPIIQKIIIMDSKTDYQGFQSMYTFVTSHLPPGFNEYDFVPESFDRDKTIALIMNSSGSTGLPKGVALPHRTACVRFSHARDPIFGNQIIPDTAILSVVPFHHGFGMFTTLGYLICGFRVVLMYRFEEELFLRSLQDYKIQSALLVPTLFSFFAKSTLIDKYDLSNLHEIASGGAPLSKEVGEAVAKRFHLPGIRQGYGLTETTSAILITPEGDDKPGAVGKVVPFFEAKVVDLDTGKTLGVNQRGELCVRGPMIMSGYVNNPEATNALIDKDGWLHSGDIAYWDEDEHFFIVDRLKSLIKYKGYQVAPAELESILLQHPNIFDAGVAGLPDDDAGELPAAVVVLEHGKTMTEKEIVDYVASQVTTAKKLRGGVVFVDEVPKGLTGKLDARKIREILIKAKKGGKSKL
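Purified P. pyralis luciferase (10nM final) with 10uM D-luciferin and 10uM ATP (Km levels) in 50mM Tris acetate pH 7.5, 10mM Mg acetate, 0.01% Tween-20, 0.05% BSA; qHTS 6-point titration, ~60 µM downward; luminescence read.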
ELG1 genotoxic: qHTS screen for small molecules that induce genotoxicity in human embryonic kidney (HEK293T) cells expressing luciferase-tagged ELG1; AID 504466, 2011; HEK293T ELG1-luciferase reporter, luminescence, 16 h; Potency, µM (doses to about 46 µM), without a hit: at the top dose activity change, positive = activation, most hits filed as activators; 330,000 compounds, 1.3% hits; also: % of control where 0% means no effect; nearly all actives have a fitted effect of over 60% in size
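Luminescence read-out: rising ELG1-luciferase signal, reflecting elevated ELG1 protein under genetic stress, flags genotoxic compounds. Cells were treated for 16 hr at 37 °C before ONE-Glo detection.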
NPC1 promoter act: qHTS Assay for NPC1 Promoter Activators; Huh7 NPC1 promoter luciferase reporter, 24 h; Potency, µM (top dose mostly 9.22 µM), for inactives: top-dose activation, hits mostly activators; 320,000 compounds, 2.4% hits; AID 485313, 2010; also: % of control where 0% means no effect; nearly all actives have a fitted effect of over 60% in size
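Huh7 reporter cells (NPC1 promoter driving luciferase) are dosed with compound for 24 h at 37 °C, 5% CO2; luciferase detection reagent is then added and luminescence measured after 10 min at ambient temperature.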
Rab9 promoter act: qHTS Assay for Rab9 Promoter Activators; Huh7 Rab9 promoter-luciferase reporter, luminescence, 24 h; Potency, µM (top dose mostly 9.22 µM), without a hit: at the top dose activation, negative = inhibition, most hits filed as activators; 320,000 compounds, 2.8% hits; also: % of control where 0% means no effect; nearly all actives have a fitted effect of over 60% in size
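Cells were plated at 1500 per well in reduced-serum medium with 10% FBS and left 2 h. Compound in DMSO was then added for 24 h at 37 °C. Reporter signal was read by luminescence after 10 min with luciferase detection reagent.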
SMN2 splice up: qHTS Assay for Enhancers of SMN2 Splice Variant Expression; Potency, µM (highest dose often 46.1 µM), for the others: at the top dose activity change, positive = activation, usual class: activators; 210,000 compounds, 2.8% hits; HEK293 SMN2-luciferase splicing reporter, luminescence, 30-36 h; also: % of control where 0% means no effect; nearly all actives have a fitted effect of over 55% in size
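HEK293 cells carry an SMN2 […]–luciferase reporter in which exon 7 inclusion puts luciferase in frame. Cells were plated 10-12 h before compound addition, then incubated 30-36 h at 37C. ONE-Glo luminescence was read; sodium butyrate at 4.5 mM final served as control.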
An asterisk follows results filed as active; ? = inconclusive; . = not tested or not shown; [ ] = dose if it differs, or a comment. An excerpt weighted towards active compounds, which were near 7.4% of everything screened. Calls follow the shape of the dose curve; as a rule, active = well fitted curve in the direction sought with a large enough effect; inconclusive = small, poorly fitted or top-dose-only effect, or another doubt; inactive = no such curve, though single readings can be large; an effect the other way counts as inactive or inconclusive. Potency is read from the fitted curve at half-maximal effect.

SMILES | FLuc modulator | ELG1 genotoxic | NPC1 promoter act | Rab9 promoter act | SMN2 splice up
O=C(C[n+]1cc(-c2ccc(F)cc2)n2c1CCC2)N1c2ccccc2Sc2ccccc21 | 2.4µM* | ? | ? | 2.8µM* | 76%
CC(=O)N1c2ccccc2CC1C(=O)N1CCN(c2cc(Cl)ccc2C)CC1 (stereo unspecified) | 3% | . | . | . | .
O=C(Nc1cccc(-c2cn3ccccc3n2)c1)c1cc2ccccc2oc1=O | 1.5µM* | 17% | ? | ? | ?
O=C(Nc1nc(-c2ccccn2)cs1)c1ccc(Br)s1 | 19µM* | ? | -3% | -3% | -96%
O=C(Nc1cccs1)NC1CCCC1 | -17% | 17% | 22% | 10% | -5%
Cc1ccc2nc(Nc3nc(CSc4nnc(C)s4)cc(=O)[nH]3)nc(C)c2c1 | 9.5µM* | 5% | -2% | -3% | .
COc1ccc(NC(=O)Nc2ccccc2SC)c(OC)c1 | -4% | 10% | 6% | -2% | 5%
O=[N+]([O-])c1cc(C(F)(F)F)ccc1NCCOc1ccccc1 | 13µM* | ? | ? | ? | ?
CCCn1c(-c2ccc(F)cc2)nc2c(NCCN(C)C)nc(C)nc21 | . | . | . | . | 1%
COc1ccc(NC(=O)CN2C(=O)C(C)(C)c3cc(S(=O)(=O)N4CCCCC4)ccc32)cc1Cl | -1% | . | . | . | .
COc1ccc(C(=O)Nc2ccccc2C(=O)N/N=C/c2ccccn2)cc1OC | 0.85µM* | 21µM* | -8% | -14% | .
CCOC(=O)CC(=O)CSc1nnc2sc3ccccc3n12 | ? | 4% | 3% | 3% | -10%
COc1ccc(C(=O)CSc2ccccc2C(=O)O)cc1 | 9.5µM* | 19% | 2.2µM* | ? | 11µM*
CC(=O)c1c(C)nn(-c2ccccc2)c1C | 2% | 0% | -1% | -6% | .
CC(C)c1onc(C(=O)Nc2ccc3c(c2)OCO3)c1[N+](=O)[O-] | 27µM* | ? | 1% | 0% | .
O=C(Nc1sc2c(c1C(=O)Nc1cccc(Cl)c1)CCCC2)c1cccs1 | -19% | . | . | . | -4%
CCOc1ccc(CCNC(=O)c2cccc(-n3c(C)nc4cccnc43)c2C)cc1 | -1% | . | . | . | .
CCC(=O)Nc1ccc(NC(=O)c2ccccc2)nc1 | 6µM* | ? | 1.3µM* | 0.45µM* | 4µM*
CCc1nnc(NC(=O)c2cccc(NC(=O)C(C)C)c2)s1 | ? | 29% | ? | ? | 16µM*
CCc1ccc(CNC(=O)c2c(C)oc3ncn(CC(C)C)c(=O)c23)cc1 | -10% | . | . | . | .
CC(=O)Nc1cccc(NC(=O)Cc2nc(-c3ccccc3)sc2-c2ccc(C)cc2)c1 | 21µM* | 3% | -3% | 8% | 15%
O=C(Nc1sc2c(c1C(=O)O)CCC2)c1cccs1 | 17µM* | 8% | 17% | 28% | ?
O=C(c1cc(COc2ccc(F)cc2Cl)on1)N1CC[C@@H]2CCCC[C@H]2C1 | -11% | -1% | -6% | -2% | .
O=C(CNC(=O)c1cccs1)c1ccc(Cl)cc1 | 6µM* | ? | 1.1µM* | 0.5µM* | .
O=C(Nc1nc(-c2cccs2)cs1)C1=COCCO1 | 12µM* | ? | ? | ? | 13µM*
SMILES | FLuc modulator | ELG1 genotoxic | NPC1 promoter act | Rab9 promoter act | SMN2 splice up
CC(=O)Nc1ccc(N)cc1 | 2% | -1% | 0% | -3% | -1%
CCCc1nnc(NC(=O)Cc2coc3ccc(C)cc23)s1 | 1% | . | . | . | 5%
Nn1cnnc1SCC(=O)Nc1ccc(C2CCCCC2)cc1 | 5.4µM* | ? | 3.5µM* | ? | ?
O=[N+]([O-])c1cccc(S(=O)(=O)Nc2cccc(-c3ccc(N4CCCC4)nn3)c2)c1 | 9.5µM* | ? | -2% | 12% | .
N#C/C(=C\c1cccc([N+](=O)[O-])c1)C(=O)Nc1cccnc1 | -5% | 3% | 0% | -1% | -5%
CC(=O)Nc1ccc(-c2nnc(SCC(=O)c3ccc([N+](=O)[O-])cc3)o2)cc1 | 6% | . | . | . | 3%
COc1ccc(Cn2c(C)ccc2C)cc1 | 0% | 9% | 0% | -2% | 6%
CC(C)CCNC(=O)CCCOc1cc(=O)n(C)c2ccccc12 | 5% | ? | -8% | -1% | 13µM*
CN(C)c1ccc(C(=O)OCC(=O)NCCNC(=O)COC(=O)c2ccc(N(C)C)cc2)cc1 | 4.8µM* | ? | 4µM* | 1.4µM* | .
CC(NC(N)=O)C(=O)OCC(=O)c1ccc(-c2ccccc2)cc1 (stereo unspecified) | 12µM* | 7% | 10% | 18% | 26%
O=C(Nc1ccncc1)c1cc2ccccc2cc1O | 1.7µM* | ? | 2µM* | 1.4µM* | .
COCCn1c(C)cc(O)c(C(c2ccccc2)N2CCC(C)CC2)c1=O (stereo unspecified) | -3% | . | . | . | .
CCOC(=O)c1nn(-c2ccc3c(c2)OCO3)cc1O | 12µM* | ? | 3.2µM* | ? | ?
CCOC(=O)CSc1nc(C)c2cc(OC)ccc2n1 | 24µM* | ? | -5% | 2% | 41%
CCCOc1cccc(-c2nc3ccccc3c(=O)o2)c1 | 8.5µM* | ? | 8% | 26% | .
O=C(CCSc1ccccc1)Nc1nc2c(s1)CCCC2 | 19µM* | 23µM* | 30% | 28% | 8%
CSc1nc(O)c(C(c2ccccc2)c2c(O)nc(SC)[nH]c2=O)c(=O)[nH]1 | 5% | 0% | -5% | 5% | .
COc1ccc(/C=C2/SC(=O)NC2=O)cc1 | 4.3µM* | ? | ? | 3.2µM* | .
Cc1ccc(C(=O)N/N=C\c2cccc(OC(=O)c3cccc(F)c3)c2)cn1 | 8.5µM* | 18% | 4% | -1% | .
Cc1ccnc(NC(=O)Nc2ccc3c(c2)N(C)C(=O)CS3)c1 | 3µM* | ? | 3.5µM* | 2.8µM* | 11µM*
O=C(CNC(=O)c1ccc(Cl)cc1Cl)OCc1nc2ccccc2s1 | ? | -8% | 0% | 10% | 8%
Cc1cc(Cl)ccc1OCC(=O)N1CCN(c2ncccn2)CC1 | -1% | -3% | 2% | -10% | -18%
COc1ccc(O)c(C(=O)/C=C/c2cc3ccccc3o2)c1 | ? | . | -2% | -7% | .
CCc1sc(C(=O)Nc2cccnc2)cc1Br | 11µM* | ? | ? | ? | .
Cc1cc(F)ccc1NC(=O)CCS(=O)(=O)c1cccc2nsnc12 | -1% | . | . | . | -10%
Cc1ccc(-n2c(CCC(=O)O)ccc2-c2cccs2)cc1C | 12µM* | 2% | 2% | -8% | -12%
CC(C)(C)c1ccc(C(=O)Nc2nc3nc(-c4ccccc4)cc(=O)n3[nH]2)cc1 | ? | . | . | . | -5%
O=C(O)COc1ccccc1/C=N/NC(=O)c1ccc(F)cc1 | 9.5µM* | 1% | -8% | 10% | -6%
Cc1ccc(C(=O)NC(=S)Nc2cccnc2Cl)cc1 | 12µM* | ? | 2.5µM* | 2.8µM* | .

Bioassay records deposited in PubChem by National Center for Advancing Translational Sciences (NCATS).
